Assay [1] in a line: antimalarial activity against Dd2 strain (AID 2302;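 active means growth inhibition above 50% at the single 2 µM test dose, taken to imply half-maximal potency below 2 µM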;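 further: 0% = DMSO untreated growth and 100% = chloroquine plus artemisinin killed control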). To be noted: P. falciparum Dd2 in RBCs, LDH growth readout, 72 h; at 2 µM; stronger effect = higher value.
A short description of assay [2]: HepG2 cytotoxicity, primary screen, cytotoxicity control for P. falciparum antimalarial project, cell-based, ATP luminescence (AID 2303;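 active means inhibition above 50%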;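 further: 0% = DMSO wells and 100% = digitonin-killed cells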). As to conditions: HepG2 viability, 24-48 h, at 10 µM, stronger effect = higher value.
Assay [3] addresses L-lactate dehydrogenase (Plasmodium falciparum (isolate CDC / Honduras)) (UniProt Q27743). Nature of the assay: PfLDH activity inhibition – cell lysate, 3D7 strain, counter-screen for P. falciparum growth inhibition project (AID 2304).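 Further: 0% = vehicle and 100% = reference inhibitor.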 To be noted: P. falciparum 3D7 crude extract, LDH APAD/NBT absorbance; at 2 µM; stronger effect = higher value. (In general: The purpose of a counterscreen is to sort out artefacts and off-target activity.)

A short description of assay [4]: inhibition of 3D7 malaria parasite growth – strain 3D7 (AID 2306).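 Further: 0% = DMSO wells and 100% = chloroquine plus artemisinin control wells.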 As to conditions: P. falciparum 3D7 erythrocytic growth, LDH absorbance, 72 h; at 2 µM; stronger effect = higher value.
Assay [5] concerns the target Calcium-dependent protein kinase 1 (Plasmodium falciparum (isolate 3D7)) (UniProt P62344). Nature of the assay: PfCDPK1 kinase inhibitors, biochemical, TCAMS library (AID 1159585; cut-off not given, nearly all actives have IC50 up to about 0.98 µM;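 further: inhibitors leave more ATP so luminescence rises with inhibition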). As to conditions: recombinant PfCDPK1, Kinase-Glo ATP depletion luminescence.
Assay [6] has as its target Plasmodium falciparum protein kinase 6 (PK6, PF3D7_1337100) (UniProt Q8IDW1). Nature of the assay: PfPK6 kinase inhibitors, biochemical, TCAMS library (AID 1159586). To be noted: recombinant PfPK6, Kinase-Glo ATP depletion luminescence. In general terms: Kinase-Glo measures the ATP left after a reaction by luminescence.
For assay [7], the target named is Protein kinase 7 (PK7), Plasmodium falciparum 3D7 (PF3D7_0213400) (UniProt Q7YTF7). Nature of the assay: inhibition of Plasmodium PK7 catalytic activity – biochemical, TCAMS antimalarial set, Kinase-Glo luminescence (AID 1159587). As to conditions: recombinant PfPK7, Kinase-Glo ATP depletion luminescence.
Chain of Protein kinase 7 (PK7), Plasmodium falciparum 3D7 (PF3D7_0213400) (Q7YTF7 1-343): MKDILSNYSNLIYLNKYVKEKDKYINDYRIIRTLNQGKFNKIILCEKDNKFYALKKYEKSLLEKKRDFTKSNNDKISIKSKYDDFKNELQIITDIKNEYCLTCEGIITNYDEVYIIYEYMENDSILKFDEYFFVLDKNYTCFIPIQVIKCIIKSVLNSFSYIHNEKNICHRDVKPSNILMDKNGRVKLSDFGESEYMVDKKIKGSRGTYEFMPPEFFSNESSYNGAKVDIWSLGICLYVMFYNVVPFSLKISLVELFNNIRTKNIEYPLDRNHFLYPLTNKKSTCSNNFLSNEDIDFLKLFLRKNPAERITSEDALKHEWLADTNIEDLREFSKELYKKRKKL
The target of assay [8] is Calcium-dependent protein kinase 4 (Plasmodium falciparum (isolate 3D7)) (UniProt Q8IBS5). Nature of the assay: PfCDPK4 kinase inhibitors, biochemical, TCAMS library (AID 1159588; cut-off not given, nearly all actives have IC50 up to about 0.91 µM). As to conditions: recombinant PfCDPK4, Kinase-Glo ATP depletion luminescence.
Chain of Calcium-dependent protein kinase 4 (Plasmodium falciparum (isolate 3D7)) (Q8IBS5 whole entry, looked up): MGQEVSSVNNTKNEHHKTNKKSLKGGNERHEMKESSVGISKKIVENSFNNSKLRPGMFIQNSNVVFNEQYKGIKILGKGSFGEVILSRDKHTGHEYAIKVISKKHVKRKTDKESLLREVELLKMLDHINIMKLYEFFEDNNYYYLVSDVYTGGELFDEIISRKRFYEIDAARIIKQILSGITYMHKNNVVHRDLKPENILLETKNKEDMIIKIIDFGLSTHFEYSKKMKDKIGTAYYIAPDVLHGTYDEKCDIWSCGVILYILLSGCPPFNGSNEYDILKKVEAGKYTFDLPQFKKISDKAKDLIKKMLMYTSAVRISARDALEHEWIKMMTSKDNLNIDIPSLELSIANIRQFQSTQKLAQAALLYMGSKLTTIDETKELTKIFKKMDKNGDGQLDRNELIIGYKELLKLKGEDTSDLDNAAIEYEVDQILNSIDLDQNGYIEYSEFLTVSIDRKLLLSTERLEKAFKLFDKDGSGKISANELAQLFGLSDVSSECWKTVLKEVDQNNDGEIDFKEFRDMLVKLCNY

A number with no mark means an inactive call. For some of these results: Entries with a potency or affinity are not part of this list. Active and inactive are the calls of the source. Unless noted, how the calls were made is not given here.

This is an account of results in PubChem BioAssay.

What is called inhibition is the relative decrease from the control value, in per cent.

Chain of Plasmodium falciparum protein kinase 6 (PK6, PF3D7_1337100) (Q8IDW1 1-305): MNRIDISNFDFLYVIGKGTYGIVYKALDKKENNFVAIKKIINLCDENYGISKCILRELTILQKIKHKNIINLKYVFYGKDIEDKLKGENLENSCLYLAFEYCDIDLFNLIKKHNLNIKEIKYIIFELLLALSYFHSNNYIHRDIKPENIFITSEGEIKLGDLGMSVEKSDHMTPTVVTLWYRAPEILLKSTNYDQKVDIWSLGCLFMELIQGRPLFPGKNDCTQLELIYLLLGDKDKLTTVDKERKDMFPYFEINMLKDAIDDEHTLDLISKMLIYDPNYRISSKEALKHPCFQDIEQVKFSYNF
Chain of Calcium-dependent protein kinase 1 (Plasmodium falciparum (isolate 3D7)) (P62344 whole entry, looked up): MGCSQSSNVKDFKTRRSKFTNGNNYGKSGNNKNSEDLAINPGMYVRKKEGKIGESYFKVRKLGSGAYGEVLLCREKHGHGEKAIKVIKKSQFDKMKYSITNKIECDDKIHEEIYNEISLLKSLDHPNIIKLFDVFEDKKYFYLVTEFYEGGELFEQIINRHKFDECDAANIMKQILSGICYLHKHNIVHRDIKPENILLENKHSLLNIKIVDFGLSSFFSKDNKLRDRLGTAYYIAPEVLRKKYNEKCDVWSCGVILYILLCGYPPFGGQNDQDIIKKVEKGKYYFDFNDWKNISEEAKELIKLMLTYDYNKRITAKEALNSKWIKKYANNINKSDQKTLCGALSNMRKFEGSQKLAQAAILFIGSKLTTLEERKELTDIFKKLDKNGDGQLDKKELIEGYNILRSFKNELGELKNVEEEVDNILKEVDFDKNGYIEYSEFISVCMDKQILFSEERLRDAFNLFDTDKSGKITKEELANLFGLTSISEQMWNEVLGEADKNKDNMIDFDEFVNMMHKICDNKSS
Chain of L-lactate dehydrogenase (Plasmodium falciparum (isolate CDC / Honduras)) (Q27743 whole entry, looked up): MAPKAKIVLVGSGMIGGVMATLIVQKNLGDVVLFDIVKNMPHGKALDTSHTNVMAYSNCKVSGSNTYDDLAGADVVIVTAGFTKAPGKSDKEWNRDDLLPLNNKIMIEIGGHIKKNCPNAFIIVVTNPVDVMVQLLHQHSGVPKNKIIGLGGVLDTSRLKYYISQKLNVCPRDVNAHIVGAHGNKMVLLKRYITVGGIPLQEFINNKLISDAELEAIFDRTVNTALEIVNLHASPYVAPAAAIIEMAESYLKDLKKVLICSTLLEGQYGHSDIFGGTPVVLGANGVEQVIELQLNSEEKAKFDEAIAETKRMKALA

`NC(N)=Nc1nc(-c2ccc(NC(=O)Nc3cccc(-c4csc(N=C(N)N)n4)c3)cc2)cs1`: the growth inhibition was 80% (active) in assay [1] and 94% (active) in assay [4]. The values for the inhibition in assay [2] and in assay [3] were -9% and 3%, respectively. The outcome in assay [5], in assay [6], in assay [7] and in assay [8] was inactive.

As for `CCc1cn2c3c(cc(C(=O)N[C@@H](Cc4ccccc4)[C@H](O)CNCCOC)cc13)N(C)S(=O)(=O)CC2`, the growth inhibition in assay [1] was 56% (active); in assay [4] it was 98% (active). Moreover, the values for the inhibition in assay [2] and in assay [3] were 7% and -9%, respectively. The result in assay [5], in assay [6], in assay [7] and in assay [8] was inactive.

For `CC(Oc1cc(-n2cnc3ccc(NC(=O)CCN4CCCCC4)cc32)sc1C(N)=O)c1ccccc1Cl` (stereo not given), the growth inhibition was 98% (active) in assay [1] and 99% (active) in assay [4]. In addition, the values for the inhibition in assay [2] and in assay [3] were 95% (active) and 1%, respectively. Further, the outcome in assay [5], in assay [6], in assay [7] and in assay [8] was inactive.

For the molecule `CC(C)(C)c1ccc(CNC(=O)c2ccc(-c3nc4ccc(C(C)(C)C)cc4[nH]3)cc2)cc1`, the growth inhibition in assay [1] was 49%; in assay [4], 96% (active). The inhibition in assay [2] was 21%; in assay [3], 3%. The outcome in assay [5], in assay [6], in assay [7] and in assay [8] was inactive.

As to `CCOC(=O)c1ccc(NC(=O)N(Cc2ccc(-c3cccc(CN4CCNCC4)c3)cc2)C2CCN(Cc3ccccc3)CC2)cc1`, the growth inhibition in assay [1] was 55% (active); in assay [4], 100% (active). Moreover, the inhibition in assay [2] was 19%; in assay [3] it was 4%. Also, the outcome in assay [5], in assay [6], in assay [7] and in assay [8] was inactive.

`C=CCN(C(=O)c1ccc(Cl)c([N+](=O)[O-])c1)c1nc(-c2ccccc2)cs1`: the growth inhibition in assay [1] was 99% (active); in assay [4], 100% (active). Moreover, the inhibition in assay [2] is -13%; in assay [3] it was -6%. The outcome in assay [5], in assay [6], in assay [7] and in assay [8] was inactive.

On to `Cc1cccc(OC2CCN(c3ncc(C(=O)NCCCN4CCCC4=O)cc3Cl)CC2)c1`, for which the growth inhibition in assay [1] is 95% (active); in assay [4] it was 96% (active). In addition, the inhibition in assay [2] was 7%; in assay [3], -2%. Further, the result in assay [5], in assay [6], in assay [7] and in assay [8] was inactive.

`CCN(CC)C(=S)N=Nc1c(O)[nH]c2c(C)cccc12`: the growth inhibition was 69% (active) in assay [1] and 94% (active) in assay [4]. The inhibition in assay [2] was 28%; in assay [3], 3%. In addition, the result in assay [5], in assay [6], in assay [7] and in assay [8] was inactive.

`Cc1[nH]c2ccccc2c(=O)c1-c1ccc(Cl)cc1`: the results for the growth inhibition in assay [1] and in assay [4] were 91% (active) and 93% (active), respectively. Further, the results for the inhibition in assay [2] and in assay [3] were -1% and 2%, respectively. Also, the result in assay [5], in assay [6], in assay [7] and in assay [8] was inactive.

With `CNC(=O)c1cnc(Nc2ccc(N3CCOCC3)cc2)nc1Nc1cccc(O)c1`, the growth inhibition is 78% (active) in assay [1] and 90% (active) in assay [4]. Also, the inhibition in assay [2] was 23%; in assay [3], -2%. In addition, the result in assay [5], in assay [6], in assay [7] and in assay [8] was inactive.

With `FC(F)(F)c1cccc(Nc2nc(-n3ccnc3)nc(-n3ccnc3)n2)c1`, the growth inhibition in assay [1] was 9%; in assay [4], 97% (active). Moreover, the inhibition in assay [2] is 5%; in assay [3], 1%. In addition, the result in assay [5], in assay [6], in assay [7] and in assay [8] was inactive.

Turning to `O=S(=O)(Nc1cccc(CCN2CCC(N3CCCCC3)CC2)c1)c1ccc(Oc2ccccc2)nc1`, the values for the growth inhibition in assay [1] and in assay [4] were -4% and 99% (active), respectively. Also, the inhibition in assay [2] was 8%; in assay [3], -2%. Besides, the outcome in assay [5], in assay [6], in assay [7] and in assay [8] was inactive.

On to `Cc1cccc(CC(N)=NCCCCCCN=C(N)Cc2cccc(C)c2)c1`, for which the growth inhibition in assay [1] and in assay [4] was 97% (active) each time. In addition, the inhibition is 12% in assay [2] and 3% in assay [3]. In addition, the result in assay [5], in assay [6], in assay [7] and in assay [8] was inactive.

Turning to `CCc1cn(CCc2ccccc2)c2ccc(C(=O)N[C@@H](Cc3ccccc3)[C@H](O)CNC(C)(C)CCCC(C)C)cc12`, the growth inhibition in assay [1] is 99% (active); in assay [4], 98% (active). The inhibition is 66% (active) in assay [2] and 5% in assay [3]. Further, the outcome in assay [5], in assay [6], in assay [7] and in assay [8] was inactive.

Turning to `O=C1C(=Cc2cc(Cc3ccccc3)ccc2O)SC(=S)N1Cc1ccccc1`, the growth inhibition in assay [1] is 53% (active); in assay [4], 98% (active). The inhibition was 16% in assay [2] and -2% in assay [3]. Further, the outcome in assay [5], in assay [6], in assay [7] and in assay [8] was inactive.

In the case of `COc1cccc(CNC[C@@H](O)[C@H](Cc2ccccc2)NC(=O)c2cc(C3CCCC3)cc(N3CCCCS3(=O)=O)c2)c1`, the figures for the growth inhibition in assay [1] and in assay [4] were 83% (active) and 96% (active), respectively. The inhibition is 7% in assay [2] and 4% in assay [3]. Moreover, the outcome in assay [5], in assay [6], in assay [7] and in assay [8] was inactive.

For `CCc1ccc(CN2CCC(NC(=O)c3cc(-c4ccc(N(C)C)cc4)cs3)C2)cc1` (stereo not given), the growth inhibition in assay [1] is 7%; in assay [4] it was 90% (active). For the same molecule, the figures for the inhibition in assay [2] and in assay [3] were 29% and 3%, respectively. Further, the result in assay [5], in assay [6], in assay [7] and in assay [8] was inactive.

As for `Cc1ccc(-c2nc(N3CCN(C(=O)c4ccco4)CC3)c3ccc(Cl)cc3n2)cc1`, the figures for the growth inhibition in assay [1] and in assay [4] were 78% (active) and 90% (active), respectively. Moreover, the inhibition is 17% in assay [2] and 3% in assay [3]. For the same molecule, the result in assay [5], in assay [6], in assay [7] and in assay [8] was inactive.

Take `O=C(Nc1cccc(N2CCC(NCCCn3ccnc3)CC2)c1)c1cccc(C(F)(F)F)c1`: the growth inhibition in assay [1] is 2%; in assay [4] it was 101% (active). Further, the results for the inhibition in assay [2] and in assay [3] were 8% and 3%, respectively. In addition, the outcome in assay [5], in assay [6], in assay [7] and in assay [8] was inactive.

Turning to `CC(CN(C)C)C(=O)Nc1ccc(-c2csc(-c3nc4ccccc4[nH]3)c2)cc1` (stereo not given), the growth inhibition in assay [1] was 19%; in assay [4], 84% (active). Also, the inhibition was 28% in assay [2] and -4% in assay [3]. In addition, the outcome in assay [5], in assay [6], in assay [7] and in assay [8] was inactive.
